According to the supplement of paper PMC13380429:
Values without a mark were called inactive.

Tested on: Vero E6 infected with SARS-CoV-2
Test: inhibition of SARS-CoV-2 cytopathic effect; higher = more antiviral protection, active = above 15
Settings: 100 nM; 48 h

| SMILES | inhibition of SARS-CoV-2 cytopathic effect [%] |
| --- | --- |
| N[C@@H](C(=O)O)c1ccc(C(=O)O)c(O)c1 (racemic) [4-carboxy-3-hydroxyphenylglycine-(RS)] | 0.94 |
| CN1c2c([nH]c(N)nc2=O)NC[C@@H]1CNc1ccc(C(=O)N[C@@H](CCC(=O)O)C(=O)O)cc1 [metafolin] | 1.95 |
| Nc1ncnc2c1ncn2[C@@H]1O[C@H](C[C@@H](N)CC[C@H](N)C(=O)O)[C@@H](O)[C@H]1O [sinefungin] | -10 |
| CCN1CCCC1CNC(=O)c1cc(S(=O)(=O)CC)c(N)cc1OC (centres undefined) [amisulpride] | 0.45 |

Same assay, conditions: 833.33 nM; 48 h

| SMILES | inhibition of SARS-CoV-2 cytopathic effect [%] |
| --- | --- |
| Nc1ccncc1 [dalfampridine] | 2.49 |
| Cc1ccc(-c2cn3c4c(sc3n2)CCCC4)cc1 [pifithrin-cyclic] | 0.25 |
| NS(=O)(=O)c1ccc2c(c1)C1C=CCC1C(c1ccc(Br)cc1)N2 (centres undefined) | -1.33 |
| CC[N+](CC)(CC(=O)Nc1c(C)cccc1C)Cc1ccccc1 [denatonium-benzoate] | -1.56 |
| CC(C)(C)Nc1nc(Nc2ccc(C(N)=O)cc2)cc(N)c1C#N | -2.89 |
| CCCNC(C)C(=O)Nc1ccccc1C (centres undefined) [prilocaine] | 2.12 |
| CCOC(=O)C1=C[C@]2(CC)CCCN3CCc4c(n1c1ccccc41)[C@@H]32 [vinpocetine] | 1.98 |
| CC(C)[C@](O)(c1ccc2cc(OC(F)F)c(OC(F)F)cc2c1)c1c[nH]nn1 | 5.3 |
| C[C@H](N/C(=N/C#N)Nc1cccc2ncccc12)c1ccccc1 | 1.32 |
| O=c1[nH]c(=O)n([C@H]2CCCO2)cc1F (racemic) [ftorafur] | -0.34 |
| O=C(NCCN1CCCCC1)c1ccc(I)cc1 [N-[2-(piperidinylamino)ethyl]-4-iodobenzamide] | -2.57 |
| Cc1cccc(C)c1NC(=O)[C@@H](C)N [tocainide] | 1.04 |
| Nc1ncnc(Nc2ccc(Cl)cc2)n1 [chlorazanil] | -1.03 |
| CS(=O)(=O)c1ccc(C2=C(c3ccccc3)C(=O)OC2)cc1 [rofecoxib] | 0.62 |
| O=C(O)/C=C/CO [trans-4-hydroxycrotonic-acid] | 5.18 |
| CN1CCN(CCCCN2C(=O)CN(/N=C/c3ccc(-c4ccc(Cl)cc4)o3)C2=O)CC1 [azimilide] | 0.41 |
| CCCCN(CCCC)CC(O)c1cc(Cl)cc2c1-c1ccc(Cl)cc1/C2=C/c1ccc(Cl)cc1 (centres undefined) [lumefantrine] | 0.99 |
| O=C(CCCCCCNC(=O)c1cnc(N(c2ccccc2)c2ccccc2)nc1)NO | -4.05 |
| CC(=O)O[C@]1(C(C)=O)CC[C@H]2[C@@H]3C[C@H](C)C4=CC(=O)C=C[C@]4(C)[C@@]3(F)[C@@H](O)C[C@@]21C [fluorometholone-acetate] | 0.37 |
| C[C@H](CCC(=O)O)[C@H]1CC[C@H]2[C@@H]3CC[C@@H]4C[C@H](O)CC[C@]4(C)[C@H]3C[C@H](O)[C@]12C [deoxycholic-acid] | -1.15 |

| SMILES | inhibition of SARS-CoV-2 cytopathic effect [%] |
| --- | --- |
| O=C1C=CC(=O)C2=C1C1c3ccccc3C2c2ccccc21 | 2.43 |
| CCCOC(C(=O)OC1CCN(C)CC1)(c1ccccc1)c1ccccc1 [propiverine] | -0.19 |
| NCCS(=O)(=O)O [taurine] | 0.1 |
| CCCC(O)C(CC)CO (centres undefined) [2-ethyl-1,3-hexanediol] | 0.52 |
| CC[n+]1c(-c2ccccc2)c2cc(N)ccc2c2ccc(N)cc21 [homidium] | 0.35 |
| COc1cc(S(C)(=O)=O)ccc1Nc1nc2ccc(-c3ccc(NC(=O)[C@H](C)c4ccc(F)cc4)cc3)cn2n1 | -5.66 |
| CC1C=CC=CCCC=CC=CC=CC=CC(OC2OC(C)C(O)C(N)C2O)CC2OC(O)(CC(O)C(O)CCC(O)CC(O)CC(O)CC(=O)OC(C)C(C)C1O)CC(O)C2C(=O)O (centres undefined) [nystatin] | -1.11 |
| CCCNCCc1ccc(NS(=O)(=O)c2ccc(OC(F)(F)F)cc2)cc1 | 1.93 |
| O=C(O)c1ccc(O)c2ncccc12 | 3.02 |
| CC[C@@H]1C(=O)OC[C@@H]1Cc1cncn1C [pilocarpine] | 3.49 |
| c1cnc(SCc2cccnc2)nc1 [tasuldine] | 0.69 |
| CCOc1ccc(Cc2cc([C@@H]3O[C@H](SC)[C@@H](O)[C@H](O)[C@H]3O)ccc2Cl)cc1 [sotagliflozin] | -3.56 |
| COc1cc2c(cc1OC)-c1cc3nc4ccccc4nc3n1C(C)(C)C2 | -2.74 |
| CC(C)NCC(O)c1ccc(N)c(C#N)c1 (centres undefined) [cimaterol] | 3.99 |
| CCn1c(=O)c(-c2ccc(Cl)cc2Cl)cc2cnc(Nc3ccc(N4CCNCC4)c(F)c3)nc21 | -6.85 |
| CCn1cc(C(=O)O)c(=O)c2cc(F)c(N3CCNC(C)C3)c(F)c21 (centres undefined) [lomefloxacin] | 0.73 |
| N[C@@H](C(=O)O)c1ccc(C(=O)O)c(O)c1 (racemic) [4-carboxy-3-hydroxyphenylglycine-(RS)] | -0.355 |
| CN1c2c([nH]c(N)nc2=O)NC[C@@H]1CNc1ccc(C(=O)N[C@@H](CCC(=O)O)C(=O)O)cc1 [metafolin] | 0.81 |
| Nc1ncnc2c1ncn2[C@@H]1O[C@H](C[C@@H](N)CC[C@H](N)C(=O)O)[C@@H](O)[C@H]1O [sinefungin] | -7.77 |
| CCN1CCCC1CNC(=O)c1cc(S(=O)(=O)CC)c(N)cc1OC (centres undefined) [amisulpride] | -2.32 |
